Results on 92 compounds are retold here after PubChem BioAssay AID422 (Emory University Molecular Libraries Screening Center, 2006).

Where “and” joins values, the source holds several entries; their conditions need not be identical. Equal entries are not always repeated. The campaign covered roughly 160,000 compounds. About 310 (0.19%) were called active. This is one part of a sample in which actives are shown more often than they occur. Cut-off read from the data, not from the text of the source: active = inhibition above about 30%; inactive = the rest. Where a structure was tested more than once in an assay, its records may differ in their call.

The target of the assay is 14-3-3 protein gamma (Homo sapiens) (UniProt P61981). Put plainly: modulators of 14-3-3 gamma protein binding, primary screen, biochemical, fluorescence polarization (AID 422).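 Note: 0% = protein plus tracer without compound and 100% = blank with tracer alone.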 The conditions noted are these: FP, 14-3-3gamma / TMR-pS259-Raf peptide binding; at 40 µM; stronger effect = higher value.
14-3-3 protein gamma (Homo sapiens), sequence (P61981 whole entry, looked up): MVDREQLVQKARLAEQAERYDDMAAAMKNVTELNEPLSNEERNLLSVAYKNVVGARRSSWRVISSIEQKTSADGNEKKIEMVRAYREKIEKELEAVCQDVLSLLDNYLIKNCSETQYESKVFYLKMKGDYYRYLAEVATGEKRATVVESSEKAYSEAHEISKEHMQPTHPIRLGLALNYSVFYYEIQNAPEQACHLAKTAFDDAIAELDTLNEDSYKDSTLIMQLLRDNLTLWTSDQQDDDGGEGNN
Consider `CC1=C(C(=O)OCC2CCCO2)C(c2ccccc2Cl)C2=C(CCCC2=O)N1` (configuration not stated), for which the inhibition is -2.91% (inactive).

As to `C(=N\n1cnnc1)/c1cccnc1`, the inhibition was -6.33% (inactive).

With `O=C(NCCC1=CCCCC1)c1ccc2c(=O)n(Cc3cccc(Br)c3)c(=S)[nH]c2c1`, the inhibition is -9.75% (inactive).

Turning to `CC(C)(C)c1ccc(-c2nc(Cc3ccc(Cl)cc3)no2)cc1`, the inhibition is -5.54% (inactive).

In the case of `Cc1cc(N2CC(C)CC(C)C2)nc2ccc([N+](=O)[O-])cc12` (configuration not stated), the inhibition is -9.05% (inactive).

`CCC(=O)N1CCc2cc(S(=O)(=O)CCC(=O)N3CCN(c4cccc(OC)c4)CC3)ccc21`: the inhibition was 3.36% (inactive).

`COc1cc(N=Cc2c(O)[nH]c3ccccc23)cc(OC)c1OC`: the inhibition is 1.7% (inactive).

`COc1ccc(C2C=C(c3ccc(-c4ccccc4)cc3)Nc3ncnn32)cc1` (configuration not stated): the inhibition is -7.71% (inactive).

Turning to `CCOc1ccccc1C(=O)Nc1ccc(I)cc1C`, the inhibition was -132% (inactive).

`CCOC(=O)c1cc2c(=O)n3ccccc3nc2n(CCCOC)c1=NC(=O)c1cccc(Br)c1`: the inhibition was 0.86% (inactive).

Regarding `O=C1NC(c2ccc(Cl)cc2)C(C(=O)c2ccccc2)C(O)(C(F)(F)F)N1` (configuration not stated), the inhibition was 9.54% (inactive).

Regarding `Cc1ccc(/C(O)=C2\C(=O)C(=O)N(CCC(=O)O)C2c2ccc(Br)cc2)cc1` (configuration not stated), the inhibition is -1.96% (inactive).

With `O=C(OC(c1ccccc1)c1nccc2ccccc12)c1ccc([N+](=O)[O-])cc1` (configuration not stated), the inhibition is -10% (inactive).

On to `CC(=O)CCC=C(C)CCC=C(C)C`, for which the inhibition is -6.82% (inactive).

Take `O=C(COc1ccc(C2CCCCC2)cc1)Nc1ccc(-c2nc3ncccc3o2)cc1`: the inhibition was -12.3% (inactive).

In the case of `O=c1c2ccc(-c3ncc(-c4ccccc4)o3)c3cccc(c32)c2nc3cccc4cccc(c43)n12`, the inhibition was -3.12% (inactive).

On to `O=C(O)c1c[nH]c2ccc(S(=O)(=O)N3CCN(c4cccc(Cl)c4)CC3)cc2c1=O`, for which the inhibition was -20.1% (inactive).

As for `Cc1[nH]c2ccccc2c1C=Nc1ccc(O)cc1`, the inhibition was 121% (active).

`CCOc1cc2c(cc1OCC)C1C(C(=O)NCCN3CCOCC3)c3ccccc3C(=O)N1CC2` (configuration not stated): the inhibition was 8.01% (inactive).

Turning to `CCOC(=O)C(NC(=O)c1ccc(OC)cc1)(NC1CCCCC1)C(F)(F)F` (configuration not stated), the inhibition is -6.18% (inactive).

As for `O=C(CN1CCCN(S(=O)(=O)c2ccc(Br)cc2)CC1)Nc1ccccc1F`, the inhibition was -7.48% (inactive).

For the compound `Cc1ccccc1CN1CCN(CC(=O)NCc2ccccn2)C1=O`, the inhibition was 45.7% (active) and 3.37% (inactive).

In the case of `Clc1ccc2nc(-c3ccsc3)c(NC3CCCCC3)n2c1`, the inhibition is 1.17% (inactive).

Regarding `O=C1NC2=C(C(=O)c3ccccc32)C(c2ccccc2)S1` (configuration not stated), the inhibition is 3.21% (inactive).

For `O=C(NC1CCCCNC1=O)c1ccc(N2CC3CC(C2)c2cccc(=O)n2C3)c(NC(=O)c2ccccc2Br)c1` (configuration not stated), the inhibition was -4.63% (inactive).

Consider `COc1cc(NS(=O)(=O)c2ccc3c(c2)CCN3C(C)=O)cc(OC)c1`, for which the inhibition was 0.2% (inactive).

Turning to `CCN(CC)C(=O)CSc1nc2ccccc2n1S(=O)(=O)c1cccc([N+](=O)[O-])c1`, the inhibition was -1.43% (inactive).

On to `Cc1ccc2c(=O)c(CN3CCOCC3)c(C)[nH]c2c1C`, for which the inhibition was -4.4% (inactive).

Turning to `Cc1ccc2[nH]cc(C(=O)c3ccccc3)c(=O)c2c1`, the inhibition is -15% (inactive).

As to `Cc1cc(OCC(=O)Nc2ncc(S(=O)(=O)c3ccc([N+](=O)[O-])cc3)s2)cc(C)c1Cl`, the inhibition is -4.64% (inactive).

For `CCOCCn1cnc2sc(C(=O)N3CCN(c4ccccn4)CC3)c(C)c2c1=O`, the inhibition is 1.28% (inactive).

In the case of `O=C(c1ccco1)N1CCN(c2ccc([N+](=O)[O-])c(NCc3cccnc3)c2)CC1`, the inhibition is 46.1% (active).

For the compound `O=C(OCCN1C(=O)c2ccccc2C1=O)c1ccc([N+](=O)[O-])cc1`, the inhibition is 5.13% (inactive).

Turning to `O=C(Nc1ccc(-c2nnc(-c3ccccc3)o2)cc1)C1CCCO1` (configuration not stated), the inhibition is 5.13% (inactive).

On to `O=C(NCc1ccco1)c1ccc2c(=O)n(Cc3ccc(Cl)cc3)c(=S)[nH]c2c1`, for which the inhibition is -14.3% (inactive).

Consider `CCN(CC)c1ccc2cc(C(=O)O)c(=O)oc2c1`, for which the inhibition was -6.88% (inactive).

For the compound `CCc1ccccc1NC(=O)c1cc2cc3ccc(OC)cc3nc2o1`, the inhibition was 17.8% (inactive).

Turning to `COc1ccc(CN2CCN(S(=O)(=O)c3cc(Br)c(Br)s3)CC2)c(OC)c1OC`, the inhibition was -1% (inactive).

In the case of `COC(=O)C1=C(C)NC2=C(C(=O)CC(c3ccccc3Cl)C2)C1c1ccc2c(c1)OCO2` (configuration not stated), the inhibition was -2.26% (inactive).

Take `Cc1ccccc1CN1CCN(CC(=O)NCc2cccs2)C1=O`: the inhibition was -7.12% (inactive).

As for `O=C(Nc1cccc2c1C(=O)c1ccccc1C2=O)c1ccccc1Br`, the inhibition is -33.2% (inactive).

Regarding `CC(C)CCNC(=O)c1ccc2c(c1)N(Cc1ccccc1)C(=O)CS2`, the inhibition is 3.32% (inactive).

`CN1C(=O)c2ccccc2C(C(=O)N2CCC(Cc3ccccc3)CC2)C1c1c[nH]c2ccccc12` (configuration not stated): the inhibition was 6.73% (inactive).

As for `S=c1[nH]ncn1-c1cccnc1`, the inhibition was 40.8% (active).

Take `COc1ccc(N2C(=O)CCC(C(=O)Nc3ccc(Br)cc3C)C2c2ccc(OC)c(OC)c2)cc1` (configuration not stated): the inhibition was -9.11% (inactive).

With `CCOC(=O)c1ccc(N2C(=O)C3CCCCC3C2=O)cc1` (configuration not stated), the inhibition is -3.67% (inactive).

Turning to `CC(NC(=O)C(Cc1ccc([N+](=O)[O-])cc1)N1C(=O)c2ccccc2C1=O)c1ccc(CCBr)cc1` (configuration not stated), the inhibition is -10.4% (inactive).

Turning to `Cc1ccc(-c2nnc(NCc3ccccc3)c3ccccc23)cc1S(=O)(=O)N1CCOCC1`, the inhibition is -13.1% (inactive).

Regarding `O=C(Cn1cnc([N+](=O)[O-])c1)C1CC1`, the inhibition was 7.38% (inactive).

In the case of `CCc1sc(-c2cc3cccc(OC)c3oc2=O)nc1-c1ccc(C)cc1`, the inhibition was -56.6% (inactive).

Take `CSc1ccc(-c2nc3ccc(Cl)cn3c2Nc2ccc3c(c2)OCO3)cc1`: the inhibition was -19% (inactive).

On to `COc1ccc(-c2nc(CS(=O)CC(=O)NCc3cccnc3)c(C)o2)cc1OC` (configuration not stated), for which the inhibition was -5.12% (inactive).

Regarding `O=C(CCS(=O)(=O)c1nc(-c2cccs2)cc(C(F)(F)F)n1)Nc1cc(Cl)ccc1O`, the inhibition is -33.5% (inactive).

As for `COCCn1c(=S)[nH]c2cc(C(=O)N3CCN(C(=O)c4ccco4)CC3)ccc2c1=O`, the inhibition is 2.47% (inactive).

With `CSc1nnc2c(n1)OC(c1ccc3c(c1)OCO3)Nc1ccccc1-2` (configuration not stated), the inhibition was 6.07% (inactive).

For `Cc1cc(OCC(=O)Nc2sc3c(c2C(N)=O)CCCC3)ccc1[N+](=O)[O-]`, the inhibition was -9.64% (inactive).

For the compound `CCOc1ccc(S(=O)(=O)NC2CCCC2)c2cccnc12`, the inhibition was -6.1% (inactive).

For the compound `O=C(CSc1nc2ccccc2[nH]1)c1cccs1`, the inhibition was -10.8% (inactive) and -0.41% (inactive).

With `NC(=O)C1CCN(C(=O)c2ccc3nc4ccccc4c(=O)n3c2)CC1`, the inhibition was 12.3% (inactive).

For `O=C1C2CC=C(Cl)CC2C(=O)N1c1ccc(O)cc1` (configuration not stated), the inhibition is -3.22% (inactive).

For `CC1=C(C(=O)OCCc2ccccc2)C(c2cccc([N+](=O)[O-])c2)NC(=O)N1` (configuration not stated), the inhibition was -4.75% (inactive).

As to `O=C1Nc2ccccc2C1=Nc1ccc(O)cc1`, the inhibition was 87.3% (active).

Consider `Cc1sc(NC(=O)c2cc(=O)c3ccccc3o2)nc1-c1ccccc1`, for which the inhibition is 0.55% (inactive).

`CCOC(=O)c1sc2ncnc(N3CCCC(C(=O)OCC)C3)c2c1C` (configuration not stated): the inhibition is -2.94% (inactive).

With `CCCCCn1c(=O)[nH]c2cc(C(=O)NC(C)C)ccc2c1=O`, the inhibition was -3.1% (inactive).

Regarding `CC(C)c1ccc(NC(=O)c2ccc(F)c(S(=O)(=O)NCc3ccccc3Cl)c2)cc1`, the inhibition was -7.39% (inactive).

With `CCC(C)(C(=O)NC1CCCCC1)N(C(=O)CC1NC(=O)NC1=O)c1ccccc1` (configuration not stated), the inhibition is -2.16% (inactive).

In the case of `Cc1ccc(C2OC3(C(=O)c4ccccc4C3=O)C3C(=O)N(c4ccc(Br)cc4)C(=O)C23)cc1` (configuration not stated), the inhibition was -39.8% (inactive).

For the compound `CN1C(=O)c2cccc3c(N)ccc(c23)C1=O`, the inhibition was 85.5% (active).

As to `CSCCC(NS(=O)(=O)c1cccs1)C(=O)Nc1ccc(F)cc1` (configuration not stated), the inhibition was -1.64% (inactive).

Regarding `CC1CCN(CCCNC(=O)C2CC(=O)N(C3CCCCCCC3)C2)CC1` (configuration not stated), the inhibition was 3.07% (inactive).

Turning to `O=C(NCCCN1CCCC1)c1ccc(N2CCCC2=O)cc1`, the inhibition is 2.82% (inactive).

On to `Cc1ccc2c(c1)-c1cccc3cccc(c13)C2=O`, for which the inhibition is 3.94% (inactive).

Take `Cn1ccnc1SCC(=O)Nc1ccc(F)cc1`: the inhibition is -12.9% (inactive).

With `O=C(Cc1ccc(Cl)cc1)Nc1cccc(-c2nc3ccccc3o2)c1`, the inhibition is -129% (inactive).

Regarding `C=CCSc1nc2ccccc2[nH]1`, the inhibition is 50.5% (active) and -1.38% (inactive).

As to `O=C(OCC(=O)N1CCCC1)c1ccco1`, the inhibition was -8.04% (inactive).

In the case of `O=C(Nc1nccs1)c1cc2cc(Cl)ccc2oc1=Nc1ccc(Br)cc1`, the inhibition was -1.07% (inactive).

In the case of `CC1CC(C)CN(C(=O)c2cc3c(=O)oc4ccccc4c3s2)C1` (configuration not stated), the inhibition is -6.3% (inactive).

With `COc1cc2ccccc2cc1C(=O)NCCc1ccccc1`, the inhibition is 76% (active).

On to `CCCCOC(=O)c1cc(-c2ccccc2)nc2ccc(Br)cc12`, for which the inhibition was 2.65% (inactive).

Consider `CN(C(N)=O)C1CCS(=O)(=O)C1` (configuration not stated), for which the inhibition is 2.31% (inactive).

For the compound `COc1ccccc1CNC(=O)c1cc(-c2ccc(Br)s2)nc2ccccc12`, the inhibition was -1.85% (inactive).

For `CCCCNC(=O)C1c2ccccc2C(=O)N(C)C1c1c[nH]c2ccccc12` (configuration not stated), the inhibition was -0.96% (inactive).

For `CN(C)/C=C1/Nc2ccccc2C1=O`, the inhibition is -0.95% (inactive).

With `CCN(CC)c1ccc2cc(C(=O)NC(C)=O)c(=Nc3ccccc3OC)oc2c1`, the inhibition was 133% (active).

Consider `CCCCN(CC)C(=O)C1c2cc(OC)c(OC)cc2C(=O)N(C)C1c1ccccc1F` (configuration not stated), for which the inhibition was -7.13% (inactive).

Consider `O=C(Nc1ccccc1O)c1ccco1`, for which the inhibition was -6.85% (inactive).

`COC(=O)c1ccc2c(c1N)C(=O)c1ccccc1C2=O`: the inhibition is -200% (inactive).

Regarding `COc1ccc(-c2nc(CS(=O)CC(=O)NCc3ccccn3)c(C)o2)cc1` (configuration not stated), the inhibition is 99.2% (active).

For the compound `COc1ccc(CN2C(=O)CCC2(C)C(=O)NC2CCCCCC2)c(OC)c1` (configuration not stated), the inhibition was -7.62% (inactive).

Turning to `CC(=O)COc1cc(C)cc2oc(=O)c(Cc3ccccc3)c(C)c12`, the inhibition is 4.62% (inactive).
